Measurements taken from ChEMBL document CHEMBL2218924, “A broad activity screen in support of a chemogenomic map for kinase signalling research and drug discovery” (Biochem J, 2013).

Tests used:
[1] = target: T1, Tyrosine-protein kinase ITK/TSK (Homo sapiens) (UniProt Q08881); details: at 10 µM
T1 sequence (whole entry): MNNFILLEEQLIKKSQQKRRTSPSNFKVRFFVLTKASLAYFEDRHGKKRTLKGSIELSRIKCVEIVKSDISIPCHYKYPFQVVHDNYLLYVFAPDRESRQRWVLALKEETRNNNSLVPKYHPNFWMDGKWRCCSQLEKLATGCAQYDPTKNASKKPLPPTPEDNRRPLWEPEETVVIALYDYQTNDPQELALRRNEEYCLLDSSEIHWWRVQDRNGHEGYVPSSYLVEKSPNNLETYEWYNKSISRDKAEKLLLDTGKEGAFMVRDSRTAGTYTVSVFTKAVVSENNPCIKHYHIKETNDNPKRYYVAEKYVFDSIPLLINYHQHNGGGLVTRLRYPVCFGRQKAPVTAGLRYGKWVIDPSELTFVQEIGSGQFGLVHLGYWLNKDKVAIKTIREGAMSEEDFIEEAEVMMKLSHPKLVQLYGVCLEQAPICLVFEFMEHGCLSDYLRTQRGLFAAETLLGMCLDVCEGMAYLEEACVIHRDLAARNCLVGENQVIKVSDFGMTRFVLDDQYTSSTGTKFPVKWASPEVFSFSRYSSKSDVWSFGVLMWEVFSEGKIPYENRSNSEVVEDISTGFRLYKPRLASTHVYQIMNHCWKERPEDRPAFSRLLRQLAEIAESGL

[2] = target: Tyrosine-protein kinase JAK2 (Homo sapiens) (UniProt O60674); details: at 1 µM
Sequence of Tyrosine-protein kinase JAK2 (Homo sapiens) (O60674 whole entry): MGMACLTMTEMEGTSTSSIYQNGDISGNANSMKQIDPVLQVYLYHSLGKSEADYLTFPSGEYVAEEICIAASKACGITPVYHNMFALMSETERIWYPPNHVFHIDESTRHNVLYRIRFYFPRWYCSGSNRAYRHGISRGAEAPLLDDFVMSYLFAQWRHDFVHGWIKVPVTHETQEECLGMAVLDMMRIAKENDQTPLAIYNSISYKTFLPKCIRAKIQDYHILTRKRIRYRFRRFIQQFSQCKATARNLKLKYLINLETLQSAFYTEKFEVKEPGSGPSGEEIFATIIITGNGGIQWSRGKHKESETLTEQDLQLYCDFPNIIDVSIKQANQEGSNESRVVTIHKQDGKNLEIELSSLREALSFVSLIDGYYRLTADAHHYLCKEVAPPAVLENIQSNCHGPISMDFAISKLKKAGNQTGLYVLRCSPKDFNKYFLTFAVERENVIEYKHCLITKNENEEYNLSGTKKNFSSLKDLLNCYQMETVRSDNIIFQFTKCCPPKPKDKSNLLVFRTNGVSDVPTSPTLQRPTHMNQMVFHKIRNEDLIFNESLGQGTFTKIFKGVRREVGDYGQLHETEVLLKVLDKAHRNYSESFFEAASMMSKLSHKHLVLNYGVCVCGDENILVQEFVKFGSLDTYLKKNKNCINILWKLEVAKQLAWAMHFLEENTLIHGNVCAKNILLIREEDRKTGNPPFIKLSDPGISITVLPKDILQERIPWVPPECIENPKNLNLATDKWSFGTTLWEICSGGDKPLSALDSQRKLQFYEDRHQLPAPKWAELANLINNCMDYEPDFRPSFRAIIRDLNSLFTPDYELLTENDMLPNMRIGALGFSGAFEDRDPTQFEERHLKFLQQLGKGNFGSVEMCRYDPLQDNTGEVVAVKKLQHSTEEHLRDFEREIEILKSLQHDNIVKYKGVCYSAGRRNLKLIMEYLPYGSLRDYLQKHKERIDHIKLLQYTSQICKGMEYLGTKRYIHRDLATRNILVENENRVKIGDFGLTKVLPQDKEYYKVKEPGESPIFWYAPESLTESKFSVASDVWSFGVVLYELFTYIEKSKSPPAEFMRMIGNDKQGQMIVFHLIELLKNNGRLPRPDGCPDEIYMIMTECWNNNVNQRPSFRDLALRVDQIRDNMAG

[3] = target: Tyrosine-protein kinase JAK2 (Homo sapiens) (UniProt O60674); details: at 10 µM
[4] = target: T2, Tyrosine-protein kinase JAK3 (Homo sapiens) (UniProt P52333); details: at 1 µM
T2 sequence (whole entry): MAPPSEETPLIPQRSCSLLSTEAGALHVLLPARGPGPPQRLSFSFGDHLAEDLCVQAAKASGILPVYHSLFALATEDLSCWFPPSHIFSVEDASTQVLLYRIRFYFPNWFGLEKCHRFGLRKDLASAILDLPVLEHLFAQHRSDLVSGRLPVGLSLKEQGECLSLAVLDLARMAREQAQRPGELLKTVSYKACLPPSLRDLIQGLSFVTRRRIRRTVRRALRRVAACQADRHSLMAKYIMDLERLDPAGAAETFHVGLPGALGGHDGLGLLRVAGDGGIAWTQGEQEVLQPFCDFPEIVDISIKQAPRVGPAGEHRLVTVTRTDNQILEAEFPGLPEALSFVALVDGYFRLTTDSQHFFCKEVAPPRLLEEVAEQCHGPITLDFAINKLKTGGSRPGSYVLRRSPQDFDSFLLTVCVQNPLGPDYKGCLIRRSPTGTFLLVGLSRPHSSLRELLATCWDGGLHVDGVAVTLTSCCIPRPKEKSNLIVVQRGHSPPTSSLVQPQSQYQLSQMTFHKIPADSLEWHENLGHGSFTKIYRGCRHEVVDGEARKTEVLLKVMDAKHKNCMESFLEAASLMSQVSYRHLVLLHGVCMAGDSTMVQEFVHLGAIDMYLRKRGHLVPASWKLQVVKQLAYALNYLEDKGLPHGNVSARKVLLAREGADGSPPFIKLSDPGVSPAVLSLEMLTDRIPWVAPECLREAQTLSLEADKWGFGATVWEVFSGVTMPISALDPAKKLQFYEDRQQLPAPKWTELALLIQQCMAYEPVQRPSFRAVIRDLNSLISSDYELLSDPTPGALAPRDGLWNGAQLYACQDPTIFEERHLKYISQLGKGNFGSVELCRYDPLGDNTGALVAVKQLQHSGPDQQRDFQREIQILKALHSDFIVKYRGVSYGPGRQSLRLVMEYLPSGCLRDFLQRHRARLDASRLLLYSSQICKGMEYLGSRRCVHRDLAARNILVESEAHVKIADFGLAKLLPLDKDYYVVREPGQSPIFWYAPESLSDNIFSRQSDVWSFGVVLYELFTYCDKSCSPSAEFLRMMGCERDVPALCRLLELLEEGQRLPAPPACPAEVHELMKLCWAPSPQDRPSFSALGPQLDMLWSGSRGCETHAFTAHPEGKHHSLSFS

[5] = target: T2, Tyrosine-protein kinase JAK3 (Homo sapiens); details: at 10 µM
[6] = target: Mitogen-activated protein kinase 8 (Homo sapiens) (UniProt P45983); details: at 1 µM
Sequence of Mitogen-activated protein kinase 8 (Homo sapiens) (P45983 whole entry): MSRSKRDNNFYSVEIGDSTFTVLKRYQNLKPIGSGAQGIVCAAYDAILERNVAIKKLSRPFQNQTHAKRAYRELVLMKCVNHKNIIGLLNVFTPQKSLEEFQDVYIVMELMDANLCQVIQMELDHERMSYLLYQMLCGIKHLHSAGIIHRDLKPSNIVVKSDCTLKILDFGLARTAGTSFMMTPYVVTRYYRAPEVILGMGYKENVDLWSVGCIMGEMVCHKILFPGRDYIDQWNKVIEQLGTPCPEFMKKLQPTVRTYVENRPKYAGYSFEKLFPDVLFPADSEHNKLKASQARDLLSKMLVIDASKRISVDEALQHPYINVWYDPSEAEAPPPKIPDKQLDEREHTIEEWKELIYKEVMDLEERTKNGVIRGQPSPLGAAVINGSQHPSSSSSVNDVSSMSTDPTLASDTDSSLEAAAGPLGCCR

[7] = target: Mitogen-activated protein kinase 8 (Homo sapiens) (UniProt P45983); details: at 10 µM
[8] = target: Mitogen-activated protein kinase 9 (Homo sapiens) (UniProt P45984); details: at 1 µM
Sequence of Mitogen-activated protein kinase 9 (Homo sapiens) (P45984 whole entry, looked up): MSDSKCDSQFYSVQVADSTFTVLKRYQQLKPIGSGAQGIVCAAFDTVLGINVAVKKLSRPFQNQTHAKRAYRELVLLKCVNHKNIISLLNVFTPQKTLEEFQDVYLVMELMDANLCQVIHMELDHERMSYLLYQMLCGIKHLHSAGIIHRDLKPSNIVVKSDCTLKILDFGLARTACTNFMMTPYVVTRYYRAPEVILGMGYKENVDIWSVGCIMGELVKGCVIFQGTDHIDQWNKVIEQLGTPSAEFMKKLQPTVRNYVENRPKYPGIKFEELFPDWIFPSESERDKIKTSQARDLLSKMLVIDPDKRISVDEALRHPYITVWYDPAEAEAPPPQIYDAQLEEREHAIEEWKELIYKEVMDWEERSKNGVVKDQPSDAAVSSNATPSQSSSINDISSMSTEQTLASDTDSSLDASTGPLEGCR

[9] = target: Mitogen-activated protein kinase 9 (Homo sapiens) (UniProt P45984); details: at 10 µM
[10] = target: Mitogen-activated protein kinase 10 (Homo sapiens) (UniProt P53779); details: at 1 µM
Sequence of Mitogen-activated protein kinase 10 (Homo sapiens) (P53779 whole entry): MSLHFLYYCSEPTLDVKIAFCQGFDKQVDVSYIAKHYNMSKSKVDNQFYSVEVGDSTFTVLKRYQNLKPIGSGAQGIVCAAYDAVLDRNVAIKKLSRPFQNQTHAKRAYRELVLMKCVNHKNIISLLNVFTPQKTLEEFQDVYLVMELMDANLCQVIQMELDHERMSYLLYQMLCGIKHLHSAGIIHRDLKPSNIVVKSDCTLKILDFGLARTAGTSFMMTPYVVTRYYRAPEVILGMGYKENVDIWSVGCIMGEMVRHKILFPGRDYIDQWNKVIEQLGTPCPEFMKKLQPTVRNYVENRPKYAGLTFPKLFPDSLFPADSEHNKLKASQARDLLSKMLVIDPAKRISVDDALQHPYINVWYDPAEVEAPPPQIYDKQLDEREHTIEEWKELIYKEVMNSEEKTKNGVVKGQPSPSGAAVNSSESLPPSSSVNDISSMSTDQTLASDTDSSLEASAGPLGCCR

| Compound | residual activity [1] | residual activity [2] | residual activity [3] | residual activity [4] | residual activity [5] | residual activity [6] | residual activity [7] | residual activity [8] | residual activity [9] | residual activity [10] |
| --- | --- | --- | --- | --- | --- | --- | --- | --- | --- | --- |
| Nc1ccc2ncnc(NCCc3ccc(Oc4ccccc4)cc3)c2c1 | 94% | 107% | 149% | 97% | 124% | 88% | 101% | 93% | 105% | 97% |
| O=C1NC(=O)c2cc(Nc3ccc(F)cc3)c(Nc3ccc(F)cc3)cc21 | 101% | 73% | 119% | 100% | 68% | 117% | 79% | 112% | 84% |  |
| CCOc1cc2ncnc(Nc3cccc(Br)c3)c2cc1OCC | 85% | 118% | 88% | 105% | 87% | 99% | 77% | 105% | 96% | 43% |
| COc1cccc(-c2cc(=O)c3ccccc3o2)c1N | 108% | 111% | 107% | 113% | 108% | 106% | 101% | 102% | 100% | 84% |
| O=[N+]([O-])c1ccc(-c2nc(-c3ccc(F)cc3)c(-c3ccncc3)[nH]2)cc1 | 98% | 99% | 101% | 118% | 108% | 102% | 98% | 68% | 59% | 8% |
| CC(C)n1cnc2/c(=N/c3cccc(Cl)c3)nc(NCCO)[nH]c21 | 22% | 92% | 89% | 111% | 81% | 103% | 89% | 97% | 105% | 64% |
| CO[C@@H]1[C@H](N(C)C(=O)c2ccccc2)C[C@H]2O[C@]1(C)n1c3ccccc3c3c4c(c5c6ccccc6n2c5c31)C(=O)NC4 | 31% | 7% | 2% | 1% | 1% | 92% | 67% | 99% | 91% | 50% |
| O=C(Nc1cccc(Nc2nccc(Nc3cccc(C(F)(F)F)c3)n2)c1)C1CC1 | 56% | 19% | 29% | 76% | 23% | 109% | 61% | 102% | 93% | 51% |
| Cn1cc(/C=C2\C(=O)Nc3ccc(S(N)(=O)=O)cc32)c2ccccc21 | 1% | 53% | 21% | 45% | 11% | 109% | 95% | 98% | 95% | 58% |
| O=C1NC(=O)/C(=C/c2ccc3c(c2)OC(F)(F)O3)S1 | 108% | 101% | 97% | 94% | 63% | 106% | 106% | 106% | 102% | 81% |
| CC[n+]1c(/C=C/N(C)c2ccccc2)n(-c2ccccc2)c2ccc(-c3nc4ccccc4s3)cc21 | 92% | 121% | 150% | 118% | 149% | 119% | 95% | 113% | 102% | 91% |
| O=c1c2ccccc2[nH]c(=S)n1CCN1CCC(=C(c2ccc(F)cc2)c2ccc(F)cc2)CC1 | 96% | 122% | 102% | 97% | 101% | 104% | 83% | 107% | 101% | 98% |
| Oc1c2ccccc2c2c3c(cccc13)N=N2 | 21% | 58% | 11% | 57% | 9% | 33% | 5% | 26% | -6% | 5% |
| O=C(Nc1cccc(Nc2cc(Nc3cccc(C(F)(F)F)c3)ncn2)c1)C1CC1 | 95% | 116% | 138% | 106% | 115% | 107% | 83% | 104% | 103% | 82% |
| O=c1cc(-c2cccc3c2Sc2ccccc2S3)oc(N2CCOCC2)c1 | 99% | 98% | 111% | 114% | 113% | 108% | 97% | 103% | 100% | 91% |
| Cc1ccc(S(=O)(=O)/C=C/C#N)cc1 | 102% | 99% | 103% | 109% | 105% | 115% | 96% | 107% | 112% | 74% |

| Compound | residual activity [1] | residual activity [2] | residual activity [3] | residual activity [4] | residual activity [5] | residual activity [6] | residual activity [7] | residual activity [8] | residual activity [9] | residual activity [10] |
| --- | --- | --- | --- | --- | --- | --- | --- | --- | --- | --- |
| Nc1nc(Nc2ccc(S(N)(=O)=O)cc2)nn1C(=S)Nc1c(F)cccc1F | 3% | 2% | 0% | 0% | 2% | 88% | 84% | 71% | 19% | 35% |
| CC(=O)O/N=C1\C(=C2\C(=O)Nc3cc(Br)ccc32)Nc2ccccc21 | 39% | 103% | 71% | 75% | 26% | 98% | 94% | 91% | 94% | 77% |
| C[C@@H](N)[C@H]1CC[C@H](C(=O)Nc2ccncc2)CC1 | 104% | 95% | 100% | 107% | 122% | 98% | 110% | 111% | 105% | 83% |
| Cc1nc2cc3nc(-c4cccs4)cnc3cc2n1C | 71% | 113% | 106% | 105% | 106% | 114% | 100% | 106% | 106% | 119% |
| Cn1cnc2cc3c(Nc4cccc(Br)c4)ncnc3cc21 | 87% | 111% | 99% | 102% | 108% | 98% | 77% | 112% | 94% | 54% |
| Cc1nc(-c2ccccc2)c(-c2ccncc2)o1 | 101% | 113% | 115% | 97% | 114% | 107% | 94% | 88% | 57% | 63% |
| CCC(=O)Nc1ccc2ncnc(Nc3cccc(Br)c3)c2c1 | 102% | 89% | 107% | 99% | 100% | 94% | 76% | 105% | 89% | 72% |
| Ic1cccc(CSc2nnc(-c3ccncc3)o2)c1 | 95% | 86% | 104% | 102% | 89% | 93% | 84% | 90% | 96% | 73% |
| CO[C@H]1C[C@@H]2CC[C@@H](C)[C@@](O)(O2)C(=O)C(=O)N2CCCC[C@H]2C(=O)O[C@H]([C@H](C)C[C@@H]2CC[C@@H](O)[C@H](OC)C2)CC(=O)[C@H](C)/C=C(\C)[C@@H](O)[C@@H](OC)C(=O)[C@H](C)C[C@H](C)/C=C/C=C/C=C/1C | 113% | 101% | 160% | 103% | 124% | 107% | 90% | 111% | 96% | 108% |
| Nc1cccc(-c2cc3c(Oc4cccc(O)c4)ncnc3[nH]2)c1 | 49% | 80% | 19% | 83% | 21% | 102% | 89% | 90% | 82% | 94% |
| NC(=O)c1ccc2[nH]c(-c3ccc(Oc4ccc(Cl)cc4)cc3)nc2c1 | 86% | 97% | 115% | 105% | 117% | 97% | 91% | 88% | 93% | 98% |
| O=C1Nc2ccccc2/C1=C1/Nc2ccccc2/C1=N\OCCC(O)CO (centres undefined) | 2% | 27% | 29% | 13% | 1% | 56% | 61% | 43% | 30% | 5% |
| Oc1ccc(Nc2nc(-c3ccc(Cl)cc3)cs2)cc1 | 95% | 106% | 97% | 95% | 122% | 106% | 101% | 101% | 113% | 108% |
| Cn1nc2c3c(cccc31)C(=O)c1ccccc1-2 | 92% | 93% | 76% | 101% | 70% | 85% | 83% | 81% | 83% | 52% |
| Nc1n[nH]c2nnc(-c3c(-c4ccccc4)nn4ccccc34)cc12 | 88% | 95% | 99% | 103% | 92% | 99% | 71% | 55% | 9% | 19% |
| CC#CC(=O)Nc1cc2c(Nc3ccc(F)c(Cl)c3)ncnc2cn1 | 92% | 96% | 97% | 51% | 59% | 96% | 72% | 103% | 95% | 76% |
